p53 reactivation = restores transcriptional activity of mutant p53 | AID 504706 | H1299 p53-A138V BP100-luciferase reporter, luminescence, 24 h | Potency, µM (titrated, usually from 92.2 µM), actives largely listed as activators | 0.063% of 320,000 active; active = well fitted activation curve with a large enough effect; inconclusive = small, poorly fitted or top-dose-only effect; inactive = no such curve, though single readings can be large or run the other way; also: nearly all actives have a fitted effect of over 45% in size
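H1299 (p53-null), stable ts p53-A138V + BP100-Luc; 1000 cells/well, Opti-MEM/10% FBS; cpd 4 pt, 1:5; 24 h, 37 deg C, 5% CO2; detection reagent 10 min RT; luminescence.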
ClpP mod = qHTS Assay for Activators of ClpP; ATP-dependent Clp protease proteolytic subunit (Bacillus subtilis (strain 168)), P80244; purified B. subtilis ClpP, FRET peptide cleavage, 20 min; Potency, µM (series often up to 57.5 µM); 1.9% of 340,000 active; active = well fitted falling curve with a large enough effect; inconclusive = small, poorly fitted or top-dose-only effect; inactive = no such curve, though single readings can be large or run the other way; also: the source files actives as falling curves though it sought activators and does not explain the sign; nearly all actives have a fitted effect of over 65% in size
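Buffer: 100 mM Tris/HCl pH8, 100 mM KCl, 0.05% low protease BSA, 2.5% glycerol, 0.01% Tween-20. ClpP 10 microg/mL final; 20 min RT; delta FRET normalized to ADEP and DMSO controls.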
hERG WT inh = blocks the wildtype human KCNH2 potassium channel. AID 720551. U2OS, BacMam KCNH2, thallium flux FluxOr; active compounds read low. Q12809. activity change, % at 1.84 µM. 0.37% of 340,000 active;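 active = maximum activity change below -70%; inconclusive = maximum activity change between -70% and -50%; inactive = maximum activity change above -50%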
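U2OS cells transduced with wild-type KCNH2 virus are loaded with FluxOr dye for 45 min, and thallium flux is measured in kinetic reads before and after stimulation buffer. Rate constants are normalized to DMSO controls.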
KCNH2 3.1 inh = blocks the human KCNH2 3.1 channel isoform; U2OS KCNH2 3.1, thallium flux FluxOr; active compounds read low; activity change, % (tested at about 1.8 µM); 0.95% of 340,000 active; AID 720553;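 active = maximum activity change below -70%; inconclusive = maximum activity change from -70% to -50%; inactive = maximum activity change above -50%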;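 also: thallium influx rate constant from kinetic fluorescence after stimulation buffer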
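Channel expression came from 3.1 mutant virus (1.77 x 10^8 /mL) applied to suspended U2OS cells for 4 h. Flux was tracked with FluxOr dye plus Red40 quencher, and kinetic rate constants normalized to controls.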
TRPV1 potentiator = enhances activation of the human vanilloid receptor TRPV1. Q8NER1. TRPV1-expressing cells, Fluo-8 calcium influx, capsaicin EC20 potentiation. potentiation, % at 8.33 µM. 0.02% of 320,000 active; in the data active = potentiation above about 80%; inconclusive = between about 30% and that limit
Target sequence (Q8NER1 whole entry, looked up): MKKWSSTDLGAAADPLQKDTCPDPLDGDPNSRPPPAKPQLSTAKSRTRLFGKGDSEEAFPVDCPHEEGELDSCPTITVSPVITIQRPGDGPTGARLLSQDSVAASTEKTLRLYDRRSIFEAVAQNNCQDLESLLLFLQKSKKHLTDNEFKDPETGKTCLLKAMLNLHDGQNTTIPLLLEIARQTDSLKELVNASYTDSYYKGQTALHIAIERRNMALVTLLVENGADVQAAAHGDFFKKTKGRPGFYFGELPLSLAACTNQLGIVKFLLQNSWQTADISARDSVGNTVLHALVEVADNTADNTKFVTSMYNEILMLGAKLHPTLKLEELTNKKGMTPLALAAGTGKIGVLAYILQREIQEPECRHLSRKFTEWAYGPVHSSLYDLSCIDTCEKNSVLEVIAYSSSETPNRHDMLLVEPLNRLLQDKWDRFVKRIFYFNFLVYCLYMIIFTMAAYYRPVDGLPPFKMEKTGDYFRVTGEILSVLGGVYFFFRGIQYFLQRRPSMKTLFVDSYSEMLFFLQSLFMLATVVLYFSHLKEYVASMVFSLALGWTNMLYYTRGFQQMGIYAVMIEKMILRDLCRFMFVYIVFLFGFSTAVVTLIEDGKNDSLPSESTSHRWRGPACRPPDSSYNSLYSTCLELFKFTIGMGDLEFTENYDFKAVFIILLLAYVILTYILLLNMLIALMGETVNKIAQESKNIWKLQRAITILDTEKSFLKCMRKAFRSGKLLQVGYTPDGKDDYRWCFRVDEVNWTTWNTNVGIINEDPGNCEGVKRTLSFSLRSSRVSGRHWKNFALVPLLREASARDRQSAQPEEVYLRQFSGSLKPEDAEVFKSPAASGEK
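Fluo-8 calcium influx in TRPV1-expressing cells, kinetic read (ex 480/em 520 nm). Compound added and read 3 min for agonist activity, followed by capsaicin at EC20 final and 2 min further read for enhancement.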
TRPV1 ag = agonists of human vanilloid receptor 1 (TRPV1); Q8NER1; TRPV1-expressing cells, Fluo-8 calcium influx, agonist mode; activation, % at 8.33 µM; 0.19% of 320,000 active; in the data active = activation above about 80%; inconclusive = between about 30% and that limit
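Cells expressing TRPV1 were dye-loaded with Fluo-8 and read kinetically: 10 s baseline, 3 min after compound (agonist portion), then 2 min after EC20 capsaicin (allosteric enhancer portion). Calcium-bound dye fluorescence at 480/520 nm.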
Hits are given with their value. An excerpt weighted towards active compounds, which were near 2.6% of everything screened.

How did Cc1cc(=O)oc2cc(OCC(=O)Nc3c(C)n(C)n(-c4ccccc4)c3=O)c(Cl)cc12 do in these assays?
p53 reactivation: inactive; ClpP mod: 32µM; hERG WT inh: inactive; KCNH2 3.1 inh: inactive; TRPV1 potentiator: inactive; TRPV1 ag: inactive

Results for O=C1c2ccccc2C(=O)c2c(/C=C/N3CCCCC3)ccnc21 ?
ClpP mod: inactive; hERG WT inh: inactive; KCNH2 3.1 inh: inactive

Results for COc1ccc(OC)c(-c2cc(C(=O)Nc3c(C)nn(Cc4ccccc4Cl)c3C)no2)c1 ?
p53 reactivation: inactive; ClpP mod: 35µM; hERG WT inh: inactive; KCNH2 3.1 inh: inactive; TRPV1 potentiator: inactive; TRPV1 ag: inactive

What do the screens show for `COc1cccc(Cn2c(SCC(=O)N3CCN(c4ccc(F)cc4)CC3)nc3ccccc32)c1`?
ClpP mod: inactive

What do the screens show for `Cc1ccc2c(c1)CCCN2C(=O)c1cnn2c1NC(=C1CC1)C=C2C(F)F`?
ClpP mod: inactive

How did O=C(N/N=C\c1ccc(COc2ccc([N+](=O)[O-])cc2)o1)c1ccc(Cl)cc1 do in these assays?
p53 reactivation: inactive; ClpP mod: inactive; hERG WT inh: inconclusive; KCNH2 3.1 inh: -77; TRPV1 potentiator: inactive; TRPV1 ag: inactive

What do the screens show for `O=C1CCCN1CCCN1CC(C(=O)N(CCO)Cc2ccccc2)CCC1=O` (stereo not drawn)?
p53 reactivation: inactive; ClpP mod: 32µM; hERG WT inh: inactive; KCNH2 3.1 inh: inactive; TRPV1 potentiator: inactive; TRPV1 ag: inactive

How did CCc1nc2c(OCc3cc(Cl)cc(Cl)c3)cccn2c1N(C)C(=O)CC(C)C do in these assays?
ClpP mod: inactive

Results for CCOC(=O)c1ccccc1NC(=O)COC(=O)C1CCCC1 ?
p53 reactivation: inactive; ClpP mod: inactive; hERG WT inh: -103.7; KCNH2 3.1 inh: inactive; TRPV1 potentiator: inactive; TRPV1 ag: inactive

Results for Cc1ccccc1CSc1cn(CC(=O)N2CCCCCC2)c2ccccc12 ?
ClpP mod: inactive

How did Cc1cccc(/C(N)=N/OC(=O)c2ccc3c(c2)OCO3)c1 do in these assays?
p53 reactivation: inconclusive; ClpP mod: inactive; hERG WT inh: -105; KCNH2 3.1 inh: inactive; TRPV1 potentiator: inactive; TRPV1 ag: inactive

What do the screens show for `CCN(CC)c1ccc(/C=N/NC(=O)CNC(=O)C2COc3ccccc3O2)c(O)c1` (stereo not drawn)?
p53 reactivation: 17.8µM; ClpP mod: inactive; hERG WT inh: inactive; KCNH2 3.1 inh: inactive; TRPV1 potentiator: inactive; TRPV1 ag: inactive

How did CCNC(=S)N(Cc1c(C)noc1C)c1ccccc1 do in these assays?
p53 reactivation: inactive; ClpP mod: inactive; hERG WT inh: inactive; KCNH2 3.1 inh: inactive; TRPV1 potentiator: inactive; TRPV1 ag: inactive

How did O=C1OC(O)c2cccc3cccc1c23 (stereo not drawn) do in these assays?
ClpP mod: inconclusive; hERG WT inh: inactive; KCNH2 3.1 inh: -71.2

How did OCC1(Cc2ccc(Cl)cc2)CCN(CC2CC=CCC2)CC1 (stereo not drawn) do in these assays?
p53 reactivation: inactive; hERG WT inh: inactive; KCNH2 3.1 inh: -72.1; TRPV1 potentiator: inactive; TRPV1 ag: inactive

What do the screens show for `COc1ccc(/C=N/N2C(=O)CN(C(=O)c3ccccc3)C2c2ccc(OC)cc2)cc1` (stereo not drawn)?
p53 reactivation: inactive; ClpP mod: inactive; hERG WT inh: inactive; KCNH2 3.1 inh: inactive; TRPV1 potentiator: inactive; TRPV1 ag: inactive

What do the screens show for `COc1ccc2c(c1)c1ncn(CCN3CCCC3)c(=O)c1n2C`?
p53 reactivation: inactive; ClpP mod: 32µM; hERG WT inh: inactive; KCNH2 3.1 inh: inactive; TRPV1 potentiator: inactive; TRPV1 ag: inactive

How did O=C1NC(=O)C2C3OC(C(Br)C3Br)C12 (stereo not drawn) do in these assays?
ClpP mod: inactive; hERG WT inh: inactive; KCNH2 3.1 inh: inactive

Results for Cc1cc(N)n(-c2ccc([N+](=O)[O-])cc2)n1 ?
p53 reactivation: inactive; hERG WT inh: inactive; KCNH2 3.1 inh: inactive; TRPV1 potentiator: inactive; TRPV1 ag: inactive

What do the screens show for `CCC(=O)NC(c1cccc([N+](=O)[O-])c1)c1c(OC(C)=O)ccc2ccccc12` (stereo not drawn)?
p53 reactivation: inactive; ClpP mod: 28µM; hERG WT inh: inactive; KCNH2 3.1 inh: inactive; TRPV1 potentiator: inactive; TRPV1 ag: inactive

Results for CCCCCCC[C@@H](C/C=C/CCC(=O)N(C)C/C(=C/Cl)C/C(=C\C(=O)N1CC(OC)=CC1=O)OC)OC ?
p53 reactivation: 31.6µM; ClpP mod: inactive; hERG WT inh: inactive; KCNH2 3.1 inh: inactive

How did Cc1onc(-c2ccccc2)c1C(=O)Nc1nnc(-c2ccncc2)s1 do in these assays?
p53 reactivation: inactive; ClpP mod: 32µM; hERG WT inh: inactive; KCNH2 3.1 inh: inactive; TRPV1 potentiator: inactive; TRPV1 ag: inactive

What do the screens show for `CCN(CC)C(=O)CSc1nc(-c2cccs2)cc(-c2cccs2)c1C#N`?
p53 reactivation: inactive; ClpP mod: 25.1µM; hERG WT inh: inactive; KCNH2 3.1 inh: inactive; TRPV1 potentiator: inactive; TRPV1 ag: inactive

How did COc1ccc(CNCc2ccc3ccccc3c2)c(OC)c1 do in these assays?
p53 reactivation: inactive; ClpP mod: inactive; hERG WT inh: inactive; KCNH2 3.1 inh: -98; TRPV1 potentiator: inactive; TRPV1 ag: inactive

How did CC(=O)N1CCC2(CC1)C/C(=N\NC(=S)Nc1ccccc1F)c1cc(O)ccc1O2 do in these assays?
p53 reactivation: inactive; ClpP mod: 25µM; hERG WT inh: inactive; KCNH2 3.1 inh: inactive; TRPV1 potentiator: inactive; TRPV1 ag: inactive

How did CC(=O)c1cccc(NS(=O)(=O)c2cc(-c3onc(C)c3C)ccc2C)c1 do in these assays?
ClpP mod: inactive

What do the screens show for `O=C(Nc1cc2ccc(O)cc2oc1=O)c1ccc(F)cc1`?
ClpP mod: inactive

Results for CCc1ccc2c(CN3CCc4ccccc43)cc(=O)oc2c1 ?
p53 reactivation: inactive; ClpP mod: inactive; hERG WT inh: inactive; KCNH2 3.1 inh: inactive; TRPV1 potentiator: inactive; TRPV1 ag: inactive

Results for O=C(Nc1cccc(-c2nc3ccccc3o2)c1)C(F)(F)F ?
ClpP mod: inactive

Results for COCCCNc1ncnc2c1nnn2C ?
ClpP mod: inactive

Results for Cc1cc(-c2cc(-c3ccc(Cl)cc3)on2)nc(NCC2CC2)n1 ?
p53 reactivation: inactive; ClpP mod: 14µM; hERG WT inh: inactive; KCNH2 3.1 inh: inactive; TRPV1 potentiator: inactive; TRPV1 ag: inactive

Compound activity from PubChem.
